Unmarked numbers belong to inactive results. Inconclusive results are not listed. The source made the active and inactive calls. Unless noted, calls come from the whole dose curve; as a rule, active = well fitted curve in either direction with a large enough effect (not every such curve was filed as active); inconclusive = small, poorly fitted or top-dose-only effect, or another doubt; inactive = flat fitted curve, though single readings scatter.
Columns and labels:
[1] = molecular target: Lysosomal acid glucosylceramidase (Homo sapiens) (UniProt P04062); assay: Glucocerebrosidase-p2 (AID 348; in the data active = potency below about 10 µM; note: potency is the fitted concentration of half-maximal effect); conditions: purified GBA, blue fluorogenic substrate, 40 min
Chain of Lysosomal acid glucosylceramidase (Homo sapiens) (P04062 whole entry, looked up): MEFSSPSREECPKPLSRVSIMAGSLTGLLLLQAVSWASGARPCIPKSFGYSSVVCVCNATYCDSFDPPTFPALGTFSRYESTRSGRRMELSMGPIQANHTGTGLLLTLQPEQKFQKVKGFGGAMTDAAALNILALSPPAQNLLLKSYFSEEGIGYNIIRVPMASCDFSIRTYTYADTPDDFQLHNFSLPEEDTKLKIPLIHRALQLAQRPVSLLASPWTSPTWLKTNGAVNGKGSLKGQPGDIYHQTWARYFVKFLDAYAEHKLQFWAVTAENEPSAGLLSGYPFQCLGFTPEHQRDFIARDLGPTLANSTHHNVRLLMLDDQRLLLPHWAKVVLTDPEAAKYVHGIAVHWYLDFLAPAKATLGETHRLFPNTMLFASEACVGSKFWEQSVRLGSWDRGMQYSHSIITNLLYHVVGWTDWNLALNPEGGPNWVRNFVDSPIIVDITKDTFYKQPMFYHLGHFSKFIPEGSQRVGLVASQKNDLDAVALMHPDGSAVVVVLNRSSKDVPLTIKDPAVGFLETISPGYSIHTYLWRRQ
In short: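 Compounds titrated from 0.6 nM upwards against 0.2 nM enzyme in pH 5.9 citric acid/KH2PO4, taurocholate, tween-20; blue fluorogenic substrate 80 uM, 40 min room temperature, stopped and read Ex 365/Em 440 for AC50.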

[2] = AP1 Signaling Pathway (AID 357); conditions: ME-180 AP-1-bla reporter, EGF-induced, beta-lactamase ratio, 5 h; at 7.69 µM (top of the series) unless noted;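 note: ME-180 reporter cells stimulated with EGF at its EC50 level; % is set by controls: 0 for no effect and ±100 for the full control effect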
In short: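 In this screen, ME-180 cells in Opti-MEM with 0.5% dialyzed FBS received EC50 EGF and compound titrations for 5 h. AP-1 reporter beta-lactamase was detected via CCF4 ratio, giving AC50 for positive and negative modulators.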

[3] = molecular target: Cytochrome P450 1A2 (Homo sapiens) (UniProt P05177); assay: p450-cyp1a2 (AID 410; calls by dose curve; note: potency is the fitted concentration of half-maximal effect;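 for activity change, negative = inhibition: -100% = full effect of reference inhibitor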); conditions: recombinant CYP1A2, luciferin-ME demethylation, luminescence; series mostly up to 11.4 µM
Chain of Cytochrome P450 1A2 (Homo sapiens) (P05177 whole entry, looked up): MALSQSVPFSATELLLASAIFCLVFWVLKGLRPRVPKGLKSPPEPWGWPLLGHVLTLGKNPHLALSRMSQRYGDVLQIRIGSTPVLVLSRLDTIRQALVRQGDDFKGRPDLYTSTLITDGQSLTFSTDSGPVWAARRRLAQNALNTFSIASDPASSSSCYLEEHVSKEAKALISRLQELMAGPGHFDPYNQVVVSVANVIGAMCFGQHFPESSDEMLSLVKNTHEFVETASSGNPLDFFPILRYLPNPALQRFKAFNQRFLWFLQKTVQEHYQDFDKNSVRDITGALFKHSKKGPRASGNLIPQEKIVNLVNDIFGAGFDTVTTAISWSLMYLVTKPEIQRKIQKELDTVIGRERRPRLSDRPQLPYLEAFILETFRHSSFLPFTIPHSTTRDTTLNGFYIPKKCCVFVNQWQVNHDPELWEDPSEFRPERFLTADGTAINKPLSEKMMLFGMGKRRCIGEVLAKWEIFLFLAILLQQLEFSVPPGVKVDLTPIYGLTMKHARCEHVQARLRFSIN
In short: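 Inhibition was calculated relative to 57 uM furafylline (full inhibition). The reaction used human CYP1A2 at 20nM with Luciferin-ME at its Km, 100uM, driven by an NADPH-regenerating system for 60 min at room temperature.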

[4] = NFAT Signaling Pathway (AID 444); conditions: Jurkat NFAT-bla M1, carbachol, beta-lactamase ratio, 5 h; at 7.69 µM (top of the series) unless noted;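 note: carbachol stimulus at about its EC50 of 1 µM final; % is set by controls: 0 for no effect and ±100 for the full control effect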
In short: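 Read-out: CCF4 FRET ratio (460 nm/530 nm) after 1 h RT dye loading, used for %activity and AC50 from titration series. Cells: Jurkat NFAT-β-lactamase/M1 line, treated with compound plus 1 uM carbachol for 5 h, 37 °C.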

[5] = Stat Signaling Pathway (AID 446); conditions: ME-180 SIE beta-lactamase reporter, IL-6 stimulated, 5 h; at 7.69 µM (top of the series) unless noted;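 note: ME-180 cervical cancer cells given 40 pM IL-6 alongside compound; SIE-controlled beta-lactamase reporter measured as 460/530 nm FRET emission ratio; % is set by controls: 0 for no effect and ±100 for the full control effect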
In short: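 ME-180 SIE-bla cells; overnight plating; cpd + IL-6 40 pM, 5 h, 37 C; LiveBLAzer 2.5 h RT; 460/530 nm emission ratio. Normalized to 300 pM IL-6 and 125 nM JAK inhibitor controls.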

[6] = molecular target: Glucocorticoid receptor (Homo sapiens) (UniProt P04150); assay: GR-GFP Redistribution (AID 450;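 active = compounds whose dose series gives a full or clear partial fitted curve of increased nuclear translocation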; note: potency is the fitted concentration of half-maximal effect); conditions: U2OS GR-GFP nuclear translocation, laser cytometry, 2 h
Chain of Glucocorticoid receptor (Homo sapiens) (P04150 whole entry, looked up, the tested form may be a part): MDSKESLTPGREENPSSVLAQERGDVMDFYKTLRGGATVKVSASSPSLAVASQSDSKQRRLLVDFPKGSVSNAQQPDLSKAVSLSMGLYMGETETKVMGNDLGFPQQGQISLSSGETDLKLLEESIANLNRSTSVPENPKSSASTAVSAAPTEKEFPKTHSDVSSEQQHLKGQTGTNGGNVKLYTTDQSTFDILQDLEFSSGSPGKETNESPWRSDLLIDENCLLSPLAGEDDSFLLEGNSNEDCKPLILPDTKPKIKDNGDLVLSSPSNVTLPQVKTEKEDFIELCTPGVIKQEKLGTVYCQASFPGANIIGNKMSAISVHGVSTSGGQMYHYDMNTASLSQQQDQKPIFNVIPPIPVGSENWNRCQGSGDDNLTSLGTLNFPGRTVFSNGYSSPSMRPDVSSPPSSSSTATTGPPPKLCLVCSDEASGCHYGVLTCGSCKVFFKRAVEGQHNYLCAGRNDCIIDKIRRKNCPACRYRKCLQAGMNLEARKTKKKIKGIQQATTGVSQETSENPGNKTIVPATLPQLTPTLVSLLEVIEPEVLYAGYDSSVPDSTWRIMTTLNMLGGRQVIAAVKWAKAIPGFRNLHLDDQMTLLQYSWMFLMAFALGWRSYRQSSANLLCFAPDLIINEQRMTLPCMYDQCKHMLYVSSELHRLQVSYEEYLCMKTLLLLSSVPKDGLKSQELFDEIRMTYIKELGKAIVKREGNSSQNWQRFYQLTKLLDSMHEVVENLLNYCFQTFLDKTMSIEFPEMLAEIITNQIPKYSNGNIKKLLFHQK

[7] = molecular target: Glucocorticoid receptor (Homo sapiens) (UniProt P04150); assay: GR-EFC Redistribution (AID 451; calls by dose curve; note: potency is the fitted concentration of half-maximal effect); conditions: CHO-K1 GR-EFC translocation, beta-gal luminescence, 2 h
In short: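 Translocation of GR-ED fusion to nuclear EA restores b-gal, read by luminescence after 1 h room-temperature detection. Engineered CHO-K1 biosensor cells, 1,000/well, exposed 2 h at 37 C to titrations up to 46 uM final.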

[8] = molecular target: Mitogen-activated protein kinase 10 (Mus musculus) (UniProt Q61831); assay: JNK3 AlphaScreen Assay (AID 530); conditions: JNK3 lysate, c-Jun phosphorylation; series mostly up to 11.4 µM;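 note: kinase came from lysate of stimulated human HepG2 cells; signal reports phosphorylation of biotinylated GST-cJun 1-79 at Ser73 with 10 µM ATP; % is set by controls: 0 for no effect and ±100 for the full control effect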
In short: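 Room-temperature AlphaScreen kinase assay; pre-activated HepG2 lysate as JNK3 source, biotin-GST-cJun(1-79) substrate, 10 uM ATP, compound 15 min preincubation.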

[9] = molecular target: Cytochrome P450 3A4 (Homo sapiens) (UniProt P08684); assay: qHTS Assay for Activators of Cytochrome P450 3A4 (AID 885; active = well fitted curve in the direction sought with a large enough effect; an effect the other way counts as inactive or inconclusive; note: nearly all actives have a fitted effect of over 65% in size); conditions: recombinant CYP3A4, Luciferin-PPXE luminescence, 60 min; series mostly up to 11.4 µM
Chain of Cytochrome P450 3A4 (Homo sapiens) (P08684 whole entry, looked up): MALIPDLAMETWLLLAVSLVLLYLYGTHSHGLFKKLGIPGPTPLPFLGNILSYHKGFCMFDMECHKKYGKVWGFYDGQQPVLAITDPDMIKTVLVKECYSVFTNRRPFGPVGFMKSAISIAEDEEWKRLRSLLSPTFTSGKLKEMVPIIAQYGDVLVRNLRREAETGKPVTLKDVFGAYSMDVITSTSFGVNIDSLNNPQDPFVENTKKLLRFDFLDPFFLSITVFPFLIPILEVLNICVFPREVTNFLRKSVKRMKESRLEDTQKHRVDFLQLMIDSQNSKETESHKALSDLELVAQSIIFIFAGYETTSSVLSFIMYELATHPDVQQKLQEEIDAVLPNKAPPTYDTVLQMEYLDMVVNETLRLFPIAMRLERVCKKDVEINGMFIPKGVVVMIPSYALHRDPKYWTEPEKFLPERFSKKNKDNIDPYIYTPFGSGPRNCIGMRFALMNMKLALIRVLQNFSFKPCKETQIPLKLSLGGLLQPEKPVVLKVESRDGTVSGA
In short: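 20nM CYP3A4 + 25uM Luciferin-PPXE (=KM), 200mM KPO4; cpd 10 min RT; NADPH regen, 60 min RT; stop w/ detection buffer, 20 min; luminescence. Normalized to 57 uM ketoconazole.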

[10] = molecular target: 3',5'-cyclic-AMP phosphodiesterase 4B (Homo sapiens) (UniProt Q07343); assay: qHTS Assay for Inhibitors of PDE-IV (AID 607; active = well fitted activation curve with a large enough effect in the main read-out, with a control signal flat, not every such curve was filed as active; note: % of control where 0% means no effect); conditions: HEK293 ACTOne CNG channel cells, membrane potential fluorescence; series mostly up to 22.9 µM
Chain of 3',5'-cyclic-AMP phosphodiesterase 4B (Homo sapiens) (Q07343 whole entry, looked up): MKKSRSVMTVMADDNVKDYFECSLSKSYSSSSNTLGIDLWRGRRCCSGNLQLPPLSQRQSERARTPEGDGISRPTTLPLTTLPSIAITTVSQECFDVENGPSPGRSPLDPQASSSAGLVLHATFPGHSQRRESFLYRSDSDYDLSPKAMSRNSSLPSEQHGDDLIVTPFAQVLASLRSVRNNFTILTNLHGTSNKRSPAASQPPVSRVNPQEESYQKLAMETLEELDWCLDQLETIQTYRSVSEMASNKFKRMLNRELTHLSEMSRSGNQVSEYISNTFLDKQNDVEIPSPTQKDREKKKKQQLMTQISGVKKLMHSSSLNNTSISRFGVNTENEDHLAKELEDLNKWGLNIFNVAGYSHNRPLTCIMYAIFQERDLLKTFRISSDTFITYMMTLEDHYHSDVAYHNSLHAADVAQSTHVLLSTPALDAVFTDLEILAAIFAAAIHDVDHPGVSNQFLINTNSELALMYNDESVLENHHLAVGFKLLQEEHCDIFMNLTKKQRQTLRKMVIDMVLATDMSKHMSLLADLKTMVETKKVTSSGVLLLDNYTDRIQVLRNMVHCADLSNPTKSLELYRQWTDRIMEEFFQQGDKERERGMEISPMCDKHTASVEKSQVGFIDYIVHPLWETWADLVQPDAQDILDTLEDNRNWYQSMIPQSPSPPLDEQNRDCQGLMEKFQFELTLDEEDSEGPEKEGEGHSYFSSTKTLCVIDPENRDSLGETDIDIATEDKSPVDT
In short: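 ACTOne HEK293 cells carry a modified cAMP-gated CNG channel and express endogenous PDE4; plated 1000 cells/well, compounds up to 22.9 uM final. Membrane-potential dye fluorescence (ex 535/em 590) was read; parental cells received 10 uM forskolin + 100 uM RO 20-1724.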

[11] = qHTS Assay for Identification of Small Molecule Agonists for Hypoxia Response Element Signaling Pathway (AID 914; active = well fitted activation curve with a large enough effect in the signal ratio, with a control signal flat, not every such curve was filed as active; the % refers to the signal ratio; note: % of control where 0% means no effect); conditions: ME-180 (cervical carcinoma) HRE-bla reporter, beta-lactamase ratio, CoCl2, 17 h; activation: stronger effect = higher value
In short: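 Read-out: CCF4 FRET ratio of 460nm to 530nm emission (excitation 405nm) after 2.5 hours at room temperature, taken from HRE-bla ME-180 cells that had been exposed to compound and EC50 CoCl2 for 17 hours.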

[12] = molecular target: Cytochrome P450 2C9 (Homo sapiens) (UniProt P11712); assay: qHTS Assay for Inhibitors and Substrates of Cytochrome P450 2C9 (AID 883; active = well fitted curve in the direction sought with a large enough effect; an effect the other way counts as inactive or inconclusive; note: nearly all actives have a fitted effect of over 60% in size; note: potency is the fitted concentration of half-maximal effect); conditions: recombinant CYP2C9, luciferin-H luminescence, 60 min; series mostly up to 11.4 µM
Chain of Cytochrome P450 2C9 (Homo sapiens) (P11712 whole entry, looked up): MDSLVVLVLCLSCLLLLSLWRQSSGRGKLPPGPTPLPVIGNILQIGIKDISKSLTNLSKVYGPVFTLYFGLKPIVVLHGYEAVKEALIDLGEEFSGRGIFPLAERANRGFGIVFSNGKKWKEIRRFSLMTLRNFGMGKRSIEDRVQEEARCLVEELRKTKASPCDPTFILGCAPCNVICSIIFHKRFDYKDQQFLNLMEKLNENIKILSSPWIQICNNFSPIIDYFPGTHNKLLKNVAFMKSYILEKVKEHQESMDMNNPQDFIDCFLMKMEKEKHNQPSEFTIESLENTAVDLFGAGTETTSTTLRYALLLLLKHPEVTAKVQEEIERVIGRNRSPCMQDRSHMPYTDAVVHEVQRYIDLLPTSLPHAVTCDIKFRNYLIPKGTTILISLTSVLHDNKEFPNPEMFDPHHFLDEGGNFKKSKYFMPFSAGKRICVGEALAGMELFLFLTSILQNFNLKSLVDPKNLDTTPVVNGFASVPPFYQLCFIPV
In short: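 Inhibition of CYP2C9 is scored as loss of luminescence, with 57uM sulphaphenazole defining 100% inhibition. Substrate Luciferin-H is used at 100uM, equal to its KM; enzyme at 10nM in 25mM KPO4, 60 min at 37C with NADPH regeneration.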

[13] = molecular target: Cytochrome P450 2D6 (Homo sapiens) (UniProt P10635); assay: qHTS Assay for Inhibitors and Substrates of Cytochrome P450 2D6 (AID 891; active = well fitted curve in the direction sought with a large enough effect; an effect the other way counts as inactive or inconclusive;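 note: luciferin methyl ether substrate demethylated by CYP2D6 with NADPH regeneration; % is set by controls: 0 for no effect and ±100 for the full control effect; nearly all actives have a fitted effect of over 60% in size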); conditions: recombinant CYP2D6, luciferin-ME EGE luminescence; series mostly up to 11.4 µM
Chain of Cytochrome P450 2D6 (Homo sapiens) (P10635 whole entry, looked up): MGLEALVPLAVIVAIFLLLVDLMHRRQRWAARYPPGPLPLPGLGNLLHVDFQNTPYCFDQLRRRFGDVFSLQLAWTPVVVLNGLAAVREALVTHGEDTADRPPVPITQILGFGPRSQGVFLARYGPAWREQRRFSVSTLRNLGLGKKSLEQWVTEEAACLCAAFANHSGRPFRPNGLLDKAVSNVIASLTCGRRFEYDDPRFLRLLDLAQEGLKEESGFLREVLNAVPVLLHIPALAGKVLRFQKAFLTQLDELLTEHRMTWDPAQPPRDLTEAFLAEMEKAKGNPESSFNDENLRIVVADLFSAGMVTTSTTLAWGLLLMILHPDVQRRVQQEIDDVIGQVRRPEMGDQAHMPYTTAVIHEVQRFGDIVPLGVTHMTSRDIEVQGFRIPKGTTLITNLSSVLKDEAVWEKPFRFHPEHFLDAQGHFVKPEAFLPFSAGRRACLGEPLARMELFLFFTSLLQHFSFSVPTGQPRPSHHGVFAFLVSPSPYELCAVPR
In short: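 Human CYP2D6 (5 nM) with 30 uM Luciferin-ME EGE (at Km) in 100 mM KPO4, compound preincubated 10 min, then NADPH regeneration system for 60 min at room temperature. Luciferin read by luminescence; normalized to 1.43 uM quinidine.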

[14] = molecular target: Cytochrome P450 2C19 (Homo sapiens) (UniProt P33261); assay: qHTS Assay for Inhibitors and Substrates of Cytochrome P450 2C19 (AID 899; active = well fitted curve in the direction sought with a large enough effect; an effect the other way counts as inactive or inconclusive; note: potency is the fitted concentration of half-maximal effect; nearly all actives have a fitted effect of over 60% in size); conditions: recombinant CYP2C19, luciferin-H EGE luminescence; series mostly up to 11.4 µM
Chain of Cytochrome P450 2C19 (Homo sapiens) (P33261 whole entry, looked up): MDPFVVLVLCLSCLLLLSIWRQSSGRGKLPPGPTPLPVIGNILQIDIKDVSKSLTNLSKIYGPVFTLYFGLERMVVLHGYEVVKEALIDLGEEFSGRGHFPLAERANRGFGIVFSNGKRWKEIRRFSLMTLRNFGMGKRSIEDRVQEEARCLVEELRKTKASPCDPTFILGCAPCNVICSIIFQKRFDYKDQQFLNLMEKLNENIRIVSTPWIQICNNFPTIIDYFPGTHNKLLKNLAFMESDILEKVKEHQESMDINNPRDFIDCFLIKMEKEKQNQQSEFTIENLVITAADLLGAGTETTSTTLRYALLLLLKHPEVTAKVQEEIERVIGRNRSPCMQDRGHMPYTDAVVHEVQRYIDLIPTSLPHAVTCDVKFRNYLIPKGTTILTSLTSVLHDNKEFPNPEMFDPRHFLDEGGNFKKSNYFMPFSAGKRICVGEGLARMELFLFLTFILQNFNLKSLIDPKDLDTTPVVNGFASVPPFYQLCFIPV
In short: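 5nM enzyme + 10uM Luciferin-H EGE (=KM), 50mM KPO4; cpd pin-transferred, 10 min 37C; NADPH regen, 60 min 37C; stopped w/ luciferin detection reagent, 20 min; luminescence. Normalized to 57uM ketoconazole (AC100).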

Row | Structure (SMILES) | Potency [1] [µM] | activity change, negative = inhibition [2] [%] | activity change, negative = inhibition [3] | activity change, negative = inhibition [4] [%] | activity, negative = inhibition [5] [%] | Potency [6] [µM] | Potency [7] [µM] | Potency [8] | Potency [9] | Potency [3] | Potency [10] | activation [11] [%] | Potency [12] | Potency [13] | Potency [14]
1 | C=C[C@]1(C)C[C@H](OC(=O)CO)[C@]2(C)C3C(=O)CC[C@]3(CC[C@H]2C)[C@H](C)[C@H]1O (stereo not given in full) | > 11.4 | -0.357 | -21% [at 2.29 µM] | -4.75 | -4.08 | > 46 | > 9.22 | inactive | inactive | – | – | – | – | – | –
2 | NS(=O)(=O)c1ccc(N=Nc2ccc(O)c(C(=O)O)c2)cc1 | > 11.4 | -0.844 | – | -4.82 | -2.97 | > 46 | > 9.22 | inactive | – | inactive | inactive | 12.3 | – | – | –
3 | CCCCC[C@@H](O)[C@@H]1C(=O)O[C@@H](C)[C@@H](O)\C=C/C=C\C=C/C=C\C=C(\C)[C@H](O)C[C@H](O)C[C@H](O)C[C@H](O)C[C@H](O)C[C@H](O)C[C@@H]1O | > 11.4 | -1.52 | 3.3% [at 2.29 µM] | -11.4 | 11 | > 46 | > 9.22 | inactive | – | – | – | – | inactive | inactive | 3.98 µM (active)
4 | NC(=O)Nc1n[nH]c(-c2ccccc2)n1 | > 11.4 | 4.22 | – | -3.57 | 2.91 | > 46 | > 9.22 | inactive | – | 3.16 µM (active) | inactive | 12.6 | – | – | –
5 | O=c1cnc2cnc(Oc3ccccc3)nc2n1CCc1ccccc1 | > 11.4 | 6.02 | – | -28.7 | -4.75 | > 9.22 | > 46 | inactive | – | 3.16 µM (active) | – | – | 3.16 µM (active) | – | 6.31 µM (active)
6 | CC(C)CCC[C@@H](C)[C@@H]1CC[C@@H]2[C@H]3CC[C@H]4C[C@@H](N)CC[C@@]4(C)[C@@H]3CC[C@]21C | > 11.4 | 13.1 | – | 26.8 | 11.5 | > 46 | > 9.22 | inactive | – | inactive | inactive | 7.37 | – | – | –
7 | O=S(=O)(O)c1ccc(-c2nnc(-c3ccccn3)nc2-c2ccc(S(=O)(=O)O)o2)o1 | > 11.4 | 4.23 | – | 3.88 | 2.53 | > 46 | > 9.22 | inactive | – | inactive | inactive | 8.26 | – | – | –
8 | CN(C)Cc1ccc(O)c(CN(C)C)n1 | > 11.4 | 1.16 | – | 4.31 | 0.249 | > 46 | > 9.22 | inactive | – | inactive | inactive | 2.88 | – | – | –
9 | NS(=O)(=O)c1ccc(N=C2C(=O)Nc3ccccc32)cc1 | > 11.4 | -4.71 | -12.7% [at 2.29 µM] | 4.31 | 4.23 | > 46 | > 9.22 | inactive | – | – | inactive | -6.17 | – | – | –
